MmCpn inh: M. maripaludis TRiC chaperonin inhibition | AID 504842 | 330,000 tested, 0.031% active | Potency, µM (top dose mostly 76.9 µM), without a hit: at the top dose activity, negative = inhibition, most hits filed as inhibitors | purified Mm-Cpn ATPase, ADP Transcreener TR-FRET; note: potency is the fitted concentration of half-maximal effect; nearly all actives have a fitted effect of over 80% in size
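Purified archaeal chaperonin (25 nM final) was preincubated with compound for 10 min at 37°C, then ATP (10 uM final) was added for 30 min at 37°C in Tris pH 7.4/KCl/MgCl2/DTT buffer. ADP was quantified by HTRF Transcreener TR-FRET.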
VDR inh: inhibitors of human vitamin D receptor | P11473 | VDR-SRC2-3 peptide fluorescence polarization, 2 h | Potency, µM, without a hit: max response, negative = inhibition, usual class: inhibitors | 400,000 tested, 0.93% active; note: potency is the fitted concentration of half-maximal effect
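FP read-out; VDR + SRC2-3 coactivator peptide; 23 nl compound by pintool; 2 h RT incubation; reagents held at 4 deg C, protected from light.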
G9a inh: G9a (human) methyltransferase inhibition; Q96KQ7; G9a H3K9 monomethylation, AlphaScreen, 2 h; Potency, µM (top dose mostly 102 µM), for inactives: top-dose activity, negative = inhibition, actives largely listed as inhibitors; 350,000 tested, 8.8% active; AID 504332; note: potency is the fitted concentration of half-maximal effect; nearly all actives have a fitted effect of over 75% in size
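Methyltransferase reactions run at room temperature for 2 h (20 nM enzyme, 500 nM biotin-H3K9 peptide, 20 uM SAM) after a 15 min compound preincubation; product detected by AlphaScreen beads and anti-H3K9me1 antibody.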
Sfp PPTase inh: blocks B. subtilis Sfp PPTase activity. Q9F4F7. Biochemical Sfp PPTase activity, qHTS. Potency, µM, for the others: largest response in the series, negative = inhibition, usual class: inhibitors. 310,000 tested, 3.5% active. AID 1490;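 note: the enzyme is Sfp with the accession as filed and its product quenches rhodamine fluorescence; potency is the fitted concentration of half-maximal effect; 0% = enzyme reaction without inhibitor and -100% = no enzyme wells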
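With Hepes-Na pH 7.6 buffer containing 10 mM MgCl2, Sfp (15 nM) modified BHQ-2-YbbR (12.5 uM) using rhodamine-CoA (5 uM). Two reads 30 minutes apart at 525/598 nm yielded each well's rate.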
CCT modulator: cytosolic chaperonin activity modulation. activity change, % (no concentration beside the values), hits read low. purified chaperonin ATPase assay, HTRF ADP detection, 30 min. AID 651819. 360,000 tested, 0.3% active; in the data active = activity change below about -30%
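First, chaperonin was dispensed at 40 nM or 20 nM final depending on batch activity. Next, compounds were pinned at 76 uM and ATP added at 10 uM. After 30 min at 37 °C, ADP detection reagents ran 30 min at ambient temperature.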
PLK1 PBD inh: inhibitors of human PLK1 polo-box domain binding. P53350. Plk1 PBD binding of FITC phosphopeptide, fluorescence polarization. Potency, µM, for inactives: max response, negative = inhibition, hits mostly inhibitors. 360,000 tested, 2.8% active. AID 720504; note: potency is the fitted concentration of half-maximal effect; series mostly up to about 57 µM; nearly all actives have a fitted effect of over 65% in size
Target sequence (P53350 whole entry, looked up, the tested form may be a part): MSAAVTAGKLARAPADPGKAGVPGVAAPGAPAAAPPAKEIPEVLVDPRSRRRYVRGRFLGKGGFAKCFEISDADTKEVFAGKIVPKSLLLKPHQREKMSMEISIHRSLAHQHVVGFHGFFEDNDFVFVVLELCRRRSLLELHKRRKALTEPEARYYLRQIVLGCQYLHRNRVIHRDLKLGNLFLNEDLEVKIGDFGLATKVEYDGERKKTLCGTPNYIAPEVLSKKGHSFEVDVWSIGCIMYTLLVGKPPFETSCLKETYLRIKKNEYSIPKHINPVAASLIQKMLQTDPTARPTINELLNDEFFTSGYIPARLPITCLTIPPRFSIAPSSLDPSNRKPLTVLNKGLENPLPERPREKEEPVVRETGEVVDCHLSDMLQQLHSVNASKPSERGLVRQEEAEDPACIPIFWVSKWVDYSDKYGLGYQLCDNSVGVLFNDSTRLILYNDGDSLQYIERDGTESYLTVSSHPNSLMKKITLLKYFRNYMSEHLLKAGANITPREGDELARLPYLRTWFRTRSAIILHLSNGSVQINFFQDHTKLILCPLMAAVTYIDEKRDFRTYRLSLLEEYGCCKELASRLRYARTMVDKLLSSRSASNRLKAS
The depositor's hits bear a star; ! = a repeat was not active; [ ] = dose if it differs, or a comment. Only some compounds are listed: those with a hit (about 10% of all), similar ones and a draw of the others. Unless noted, calls come from the whole dose curve; as a rule, active = well fitted curve in the direction sought with a large enough effect; inconclusive = small, poorly fitted or top-dose-only effect, or another doubt; inactive = no such curve, though single readings can be large; an effect the other way counts as inactive or inconclusive. Unless noted, % is set by controls: 0 for no effect and ±100 for the full control effect.

Screening O=C(NC(=S)NCCO)c1sc2ccccc2c1Cl returned MmCpn inh -20%, VDR inh 6%, G9a inh 25µM*, Sfp PPTase inh inconclusive, CCT modulator 1 and PLK1 PBD inh -2%.
`O=C(COc1ccccc1Cl)NC(=S)Nc1ccccc1N1CCCC1` gave MmCpn inh -7%, VDR inh 42%, G9a inh 40µM*, Sfp PPTase inh 3%, CCT modulator -1 and PLK1 PBD inh -27%.
Screening COc1ccc(N=C2S/C(=C\c3ccc(OC(C)C(=O)O)c(OC)c3)C(=O)N2CCc2c[nH]c3ccccc23)cc1 (configuration not stated) returned MmCpn inh 1%, VDR inh 40µM*, G9a inh 35µM*, Sfp PPTase inh inconclusive, CCT modulator -4 and PLK1 PBD inh inconclusive.
For CCC(=O)N1CCc2cc(CNS(=O)(=O)c3ccccc3F)ccc21 the results were VDR inh 14% and G9a inh 2%[59 µM].
`COc1ccc(CC(=O)NNC(=O)c2ccccn2)cc1` gave MmCpn inh 0%, VDR inh 2%, G9a inh 25%, Sfp PPTase inh 23%, CCT modulator -1 and PLK1 PBD inh -12%.
COC(=O)c1cc(Br)ccc1NC(=O)Nc1ccccc1 was read as MmCpn inh 0%, VDR inh 8%, G9a inh -9%[59 µM], Sfp PPTase inh -13%, CCT modulator -1 and PLK1 PBD inh -4%.
CCOC(=O)c1c2c(c(=S)n(-c3ccccc3)c1N)CCC2 was read as MmCpn inh 0%, VDR inh -4%, G9a inh 25µM*, Sfp PPTase inh 13µM*, CCT modulator 2 and PLK1 PBD inh -8%.
For CCOCCCNC(=O)c1c(NC(=O)c2cc(=O)c3ccccc3o2)sc2c1CCC2 the results were VDR inh 3% and G9a inh -2%[59 µM].
Cc1cnc(NC(=O)c2sc3ccccc3c2Cl)s1 was read as MmCpn inh -3%, VDR inh -5%, G9a inh 16%, Sfp PPTase inh 9%, CCT modulator -1 and PLK1 PBD inh -11%.
CN(CCCNC(=O)Cn1ncc2c([nH]c3ccccc32)c1=O)Cc1ccccc1 was read as VDR inh 5% and G9a inh -34%[59 µM].
COCCNC(=S)NN=C1CCC(c2ccccc2)CC1 (configuration not stated) was read as MmCpn inh -4%, VDR inh 4%, G9a inh 8.9µM*, Sfp PPTase inh -13%, CCT modulator 2 and PLK1 PBD inh -1%.
Screening COc1cc(NC(=O)C2C3C=CC(C3)C2C(=O)O)ccc1NC(=O)c1ccccc1 (configuration not stated) returned MmCpn inh 2%, VDR inh -8%, G9a inh -2%, Sfp PPTase inh 89µM*, CCT modulator -2 and PLK1 PBD inh -12%.
Screening O=C(O)c1cc(-c2ccco2)nn1-c1cccc(Cl)c1 returned MmCpn inh -2%, VDR inh -19%, G9a inh 18µM*, Sfp PPTase inh 20µM*, CCT modulator -1 and PLK1 PBD inh inconclusive.
`COc1ccc(CN2CCc3c([nH]c4ccccc34)C2)cc1Br` gave MmCpn inh -1%, VDR inh 1%, G9a inh inconclusive, Sfp PPTase inh inconclusive, CCT modulator 0 and PLK1 PBD inh -10%.
For Cc1cccc(-n2c(C)cc(/C=C3\NC(=O)NC3=O)c2C)c1 the results were MmCpn inh 2%, VDR inh -9%, G9a inh 45µM*, Sfp PPTase inh -20%, CCT modulator 0 and PLK1 PBD inh 0%.
For CN(C)c1ccc(/C=N/n2cnn(Cc3ccccc3Cl)c2=S)cc1 the results were MmCpn inh 2%, VDR inh -14%, G9a inh 4.5µM*, Sfp PPTase inh -23%, CCT modulator 3 and PLK1 PBD inh inconclusive.
Cc1ccc(NC(=O)CCC(=O)NNC(=O)c2cccs2)c(C)c1 was read as MmCpn inh 2%, VDR inh 1%, G9a inh 23%[59 µM], Sfp PPTase inh 8%, CCT modulator -2 and PLK1 PBD inh -9%.
`CCN1CCSc2ccc(C(=O)NCc3ccc(OC(C)C)cc3)cc21` gave MmCpn inh -15%, VDR inh -23%, G9a inh 45µM*!, Sfp PPTase inh 4%, CCT modulator -1 and PLK1 PBD inh -3%.
Screening CCC1CCc2sc(C(=O)OCC(=O)N(CCOC)c3c(N)n(Cc4ccccc4)c(=O)[nH]c3=O)cc2C1 (configuration not stated) returned MmCpn inh -1%, VDR inh 0%, G9a inh 28µM*, CCT modulator 1 and PLK1 PBD inh 3%.
For CCCCN=c1scc(-c2ccc3c(c2)NC(=O)CO3)n1N=C1CCCC1 the results were MmCpn inh -1%, VDR inh -13%, G9a inh 8.9µM*, Sfp PPTase inh 7%, CCT modulator -2 and PLK1 PBD inh 17µM*.
Screening CC1CCCN(S(=O)(=O)c2ccc(NC(=O)CN3C(=O)NC(C)(c4ccccc4)C3=O)cc2)C1 (configuration not stated) returned MmCpn inh 3%, VDR inh -3%, G9a inh 56µM*, CCT modulator -7 and PLK1 PBD inh -1%.
For O=[N+]([O-])c1ccccc1CN1CCN(c2ncccn2)CC1 the results were MmCpn inh -2%, VDR inh -10%, G9a inh inconclusive, Sfp PPTase inh -14%, CCT modulator 1 and PLK1 PBD inh inconclusive.
For CCC(=O)NC(c1ccc(OC)c(OC)c1)c1cc(Cl)c2cccnc2c1O (configuration not stated) the results were MmCpn inh 1%, VDR inh 2%, Sfp PPTase inh 56µM*, CCT modulator -1 and PLK1 PBD inh -12%.
Screening CCCC(=O)N/N=C1\CS(=O)(=O)N(C)c2ccsc21 returned MmCpn inh 0%, VDR inh -6%, G9a inh -14%, Sfp PPTase inh 1%, CCT modulator 0 and PLK1 PBD inh -9%.
For CCCCC/C=C\C\C=C/C=C/C=C/[C@@H](SCC(N)C(=O)O)[C@@H](O)CCCC(=O)O (some centres not stated) the results were VDR inh 7% and Sfp PPTase inh -2%.
For Cc1oc2ncn(C)c(=O)c2c1C(=O)Nc1ccc(F)cc1 the results were VDR inh 1% and G9a inh -1%[59 µM].
For COCCCNC(=O)c1c(NC(=O)Cc2coc3cc(C)ccc23)sc2c1CCCC2 the results were VDR inh 3% and G9a inh -6%[59 µM].
Screening CCOC(=O)c1c(N)sn(-c2ccccc2)c1=S returned MmCpn inh 1%, VDR inh 2%, G9a inh -16%[59 µM], Sfp PPTase inh 1%, CCT modulator -1 and PLK1 PBD inh -2%.

Bioassay records (PubChem BioAssay)
